This is an account of results in publication PMC7862700, “An all-to-all approach to the identification of sequence-specific readers for epigenetic DNA modifications on cytosine”.

The target in one assay is T1, ERF (Homo sapiens, UniProt P50548 1-548).
T1 sequence: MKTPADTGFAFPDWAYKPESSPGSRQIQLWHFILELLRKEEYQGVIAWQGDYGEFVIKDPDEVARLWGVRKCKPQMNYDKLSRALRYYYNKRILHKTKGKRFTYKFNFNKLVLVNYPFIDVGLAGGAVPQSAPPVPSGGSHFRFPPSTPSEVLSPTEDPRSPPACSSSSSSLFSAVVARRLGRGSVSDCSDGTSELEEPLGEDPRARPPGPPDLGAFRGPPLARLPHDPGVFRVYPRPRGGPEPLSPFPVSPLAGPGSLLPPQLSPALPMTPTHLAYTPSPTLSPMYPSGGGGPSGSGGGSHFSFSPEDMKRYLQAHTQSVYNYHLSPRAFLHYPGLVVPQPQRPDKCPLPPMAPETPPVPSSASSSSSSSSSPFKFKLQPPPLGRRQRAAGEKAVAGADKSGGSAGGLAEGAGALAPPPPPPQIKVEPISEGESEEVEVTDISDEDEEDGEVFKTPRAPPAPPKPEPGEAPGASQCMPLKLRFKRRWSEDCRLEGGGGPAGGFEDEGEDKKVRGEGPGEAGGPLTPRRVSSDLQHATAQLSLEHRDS
Description: DAPPL (digital affinity profiling via proximity ligation, sequencing); 10 mM Tris-HCl pH 7.5, 50 mM NaCl, 1 mM DTT, 4% glycerol, room temperature, 30 min; GST-TFs on glutathione beads, 16-mer random dsDNA library, 0.1% formaldehyde crosslink after washing; high values mean tight binding. Conditions: protein: recombinant; tags: N-terminal GST; dsDNA, one strand shown. In outline:
(§1)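 Human transcription factors fused to GST were expressed in yeast, captured on glutathione beads, given DNA barcodes and pooled with a GST-only negative control. Pools were incubated with 200 nmole of a 16-mer random double-stranded DNA library in Tris/NaCl/DTT/glycerol buffer at room temperature for 30 min. They were then washed, crosslinked with 0.1% formaldehyde, proximity-ligated (BsaI/T4 ligase, 1 h, 37 °C), PCR-amplified and sequenced on an Illumina NextSeq500. Binding signal is each 6-mer's read frequency for a factor divided by its frequency for the GST control.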
Turning to TCCCAG, the binding signal was 1.05 fold enrichment (6-mer frequency, TF over GST control).
As to TTGGCT, the binding signal is 1.18 fold enrichment (6-mer frequency, TF over GST control).
On the same count and under the same terms, as for CGATGA, the figure is 1.14 fold enrichment (6-mer frequency, TF over GST control); as for GCCCCC, 1.24 fold enrichment (6-mer frequency, TF over GST control); as for GCGTTT, 1.1 fold enrichment (6-mer frequency, TF over GST control).
The same measure, in the same setting: under TTCGGC stands 1.13 fold enrichment (6-mer frequency, TF over GST control); under TAGTCT, 1.17 fold enrichment (6-mer frequency, TF over GST control); under TAGGTC, 1.01 fold enrichment (6-mer frequency, TF over GST control).
Same read-out and setting: as for ACCGAA, the figure is 1.09 fold enrichment (6-mer frequency, TF over GST control); as for GTATGG, 1.25 fold enrichment (6-mer frequency, TF over GST control); as for AGCTGC, 1.17 fold enrichment (6-mer frequency, TF over GST control).
Consider AGCCTA, for which the binding signal was 1.12 fold enrichment (6-mer frequency, TF over GST control).
Same read-out and setting: under AACCCA stands 1.1 fold enrichment (6-mer frequency, TF over GST control); under ACTCGC, 1.17 fold enrichment (6-mer frequency, TF over GST control); under TATCAA, 1.08 fold enrichment (6-mer frequency, TF over GST control).
The same measure, in the same setting: as for AAGCAA, the figure is 1.01 fold enrichment (6-mer frequency, TF over GST control); as for TGCGCG, 1.24 fold enrichment (6-mer frequency, TF over GST control); as for GAAAAA, 1.08 fold enrichment (6-mer frequency, TF over GST control).
Still for that read-out and setting: under CGATCA stands 1.09 fold enrichment (6-mer frequency, TF over GST control); under GCGCCT, 1.05 fold enrichment (6-mer frequency, TF over GST control).
ATCATT: the binding signal was 1.13 fold enrichment (6-mer frequency, TF over GST control).
Still for that read-out and setting: as for AGATAA, the figure is 1.02 fold enrichment (6-mer frequency, TF over GST control).
Same read-out and setting: under AACGCC stands 1 fold enrichment (6-mer frequency, TF over GST control); under ATCGTT, 1.01 fold enrichment (6-mer frequency, TF over GST control).
The same measure, in the same setting: under CATGGG stands 1.01 fold enrichment (6-mer frequency, TF over GST control); under TAGTAA, 1.09 fold enrichment (6-mer frequency, TF over GST control); under AAGCCC, 1.11 fold enrichment (6-mer frequency, TF over GST control).
In the case of AGCCCC, the binding signal was 1.03 fold enrichment (6-mer frequency, TF over GST control).
Still for that read-out and setting: as for GTCCAC, the figure is 1.07 fold enrichment (6-mer frequency, TF over GST control); as for CACCAA, 1.18 fold enrichment (6-mer frequency, TF over GST control); as for GCACTG, 1.04 fold enrichment (6-mer frequency, TF over GST control).
The same measure, in the same setting: as for CTGGCC, the figure is 1.19 fold enrichment (6-mer frequency, TF over GST control).
Still for that read-out and setting: as for GCCGAT, the figure is 1.13 fold enrichment (6-mer frequency, TF over GST control); as for CTACAG, 1.01 fold enrichment (6-mer frequency, TF over GST control).
For the sequence ATCGCA, the binding signal is 1.06 fold enrichment (6-mer frequency, TF over GST control).
Still for that read-out and setting: as for CTATAG, the figure is 1.03 fold enrichment (6-mer frequency, TF over GST control).
Same read-out and setting: as for GAATCT, the figure is 1.17 fold enrichment (6-mer frequency, TF over GST control); as for TCTGGG, 1.16 fold enrichment (6-mer frequency, TF over GST control).
Still for that read-out and setting: under CCGAAG stands 1.16 fold enrichment (6-mer frequency, TF over GST control); under TCTAGG, 1.03 fold enrichment (6-mer frequency, TF over GST control).

In a further assay the target is T2, ETV3L (Homo sapiens, UniProt Q6ZN32 1-361).
T2 sequence: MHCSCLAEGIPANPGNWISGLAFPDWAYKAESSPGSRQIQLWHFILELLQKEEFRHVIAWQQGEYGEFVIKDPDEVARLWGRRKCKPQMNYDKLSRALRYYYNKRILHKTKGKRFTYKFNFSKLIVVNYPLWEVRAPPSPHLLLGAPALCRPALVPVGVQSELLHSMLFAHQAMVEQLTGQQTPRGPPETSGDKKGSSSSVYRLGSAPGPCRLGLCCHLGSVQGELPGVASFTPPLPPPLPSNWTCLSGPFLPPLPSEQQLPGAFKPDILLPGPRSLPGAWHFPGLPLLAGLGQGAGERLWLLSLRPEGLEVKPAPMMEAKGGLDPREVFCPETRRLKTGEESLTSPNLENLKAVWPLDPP
The assay is described as above. To be noted: protein: recombinant; tags: N-terminal GST; dsDNA, one strand shown. The method in brief: as §1
As for TCCCAG, the binding signal was 1.08 fold enrichment (6-mer frequency, TF over GST control).
In the case of TTGGCT, the binding signal was 1.13 fold enrichment (6-mer frequency, TF over GST control).
Regarding CGATGA, the binding signal is 1.12 fold enrichment (6-mer frequency, TF over GST control).
Still for that read-out and setting: as for GCCCCC, the figure is 1.16 fold enrichment (6-mer frequency, TF over GST control); as for GCGTTT, 1.11 fold enrichment (6-mer frequency, TF over GST control); as for TTCGGC, 1.05 fold enrichment (6-mer frequency, TF over GST control).
Same read-out and setting: as for TAGTCT, the figure is 1.04 fold enrichment (6-mer frequency, TF over GST control); as for TAGGTC, 1.02 fold enrichment (6-mer frequency, TF over GST control); as for ACCGAA, 1.04 fold enrichment (6-mer frequency, TF over GST control).
Same read-out and setting: as for GTATGG, the figure is 1.03 fold enrichment (6-mer frequency, TF over GST control); as for AGCTGC, 1.07 fold enrichment (6-mer frequency, TF over GST control).
In the case of AGCCTA, the binding signal is 1.09 fold enrichment (6-mer frequency, TF over GST control).
Turning to AACCCA, the binding signal is 1.06 fold enrichment (6-mer frequency, TF over GST control).
As to ACTCGC, the binding signal is 1.08 fold enrichment (6-mer frequency, TF over GST control).
Same read-out and setting: under TATCAA stands 1.06 fold enrichment (6-mer frequency, TF over GST control); under AAGCAA, 1.01 fold enrichment (6-mer frequency, TF over GST control); under TGCGCG, 1.02 fold enrichment (6-mer frequency, TF over GST control).
The same measure, in the same setting: as for GAAAAA, the figure is 1.16 fold enrichment (6-mer frequency, TF over GST control).
In the case of CGATCA, the binding signal was 1.1 fold enrichment (6-mer frequency, TF over GST control).
On the same count and under the same terms, under GCGCCT stands 1.07 fold enrichment (6-mer frequency, TF over GST control); under ATCATT, 1.07 fold enrichment (6-mer frequency, TF over GST control); under AGATAA, 1.09 fold enrichment (6-mer frequency, TF over GST control).
Still for that read-out and setting: under AACGCC stands 1.11 fold enrichment (6-mer frequency, TF over GST control); under ATCGTT, 1.11 fold enrichment (6-mer frequency, TF over GST control).
Still for that read-out and setting: as for CATGGG, the figure is 1.14 fold enrichment (6-mer frequency, TF over GST control); as for TAGTAA, 1.04 fold enrichment (6-mer frequency, TF over GST control); as for AAGCCC, 1.07 fold enrichment (6-mer frequency, TF over GST control).
Regarding AGCCCC, the binding signal was 1.07 fold enrichment (6-mer frequency, TF over GST control).
The same measure, in the same setting: under GTCCAC stands 1.12 fold enrichment (6-mer frequency, TF over GST control); under CACCAA, 1.06 fold enrichment (6-mer frequency, TF over GST control).
In the case of GCACTG, the binding signal was 1.07 fold enrichment (6-mer frequency, TF over GST control).
On to CTGGCC, for which the binding signal was 1.11 fold enrichment (6-mer frequency, TF over GST control).
Still for that read-out and setting: as for GCCGAT, the figure is 1.07 fold enrichment (6-mer frequency, TF over GST control); as for CTACAG, 1.13 fold enrichment (6-mer frequency, TF over GST control).
Still for that read-out and setting: under ATCGCA stands 1 fold enrichment (6-mer frequency, TF over GST control); under CTATAG, 1.05 fold enrichment (6-mer frequency, TF over GST control); under GAATCT, 1.05 fold enrichment (6-mer frequency, TF over GST control).
Same read-out and setting: as for TCTGGG, the figure is 1.11 fold enrichment (6-mer frequency, TF over GST control); as for CCGAAG, 1.02 fold enrichment (6-mer frequency, TF over GST control).
Turning to TCTAGG, the binding signal is 1.08 fold enrichment (6-mer frequency, TF over GST control).

Another assay has as its target T3, ETS2 (Homo sapiens, UniProt P15036 1-469).
T3 sequence: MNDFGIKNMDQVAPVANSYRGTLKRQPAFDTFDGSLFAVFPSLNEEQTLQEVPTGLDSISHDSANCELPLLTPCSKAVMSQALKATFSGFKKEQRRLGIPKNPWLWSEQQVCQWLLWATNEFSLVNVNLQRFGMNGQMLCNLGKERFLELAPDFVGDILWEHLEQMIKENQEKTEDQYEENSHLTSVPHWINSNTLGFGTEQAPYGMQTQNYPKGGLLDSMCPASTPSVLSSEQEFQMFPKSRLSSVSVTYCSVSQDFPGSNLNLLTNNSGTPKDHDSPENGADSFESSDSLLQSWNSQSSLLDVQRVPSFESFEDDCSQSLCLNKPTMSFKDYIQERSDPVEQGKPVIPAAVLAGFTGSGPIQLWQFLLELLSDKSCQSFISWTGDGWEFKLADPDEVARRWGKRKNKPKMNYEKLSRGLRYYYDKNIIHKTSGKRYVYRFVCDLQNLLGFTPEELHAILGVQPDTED
Described as above. To be noted: protein: recombinant; tags: N-terminal GST; dsDNA, one strand shown. In outline: as §1
For the sequence GCCCCC, the binding signal was 1.03 fold enrichment (6-mer frequency, TF over GST control).
Regarding GCGTTT, the binding signal was 1.09 fold enrichment (6-mer frequency, TF over GST control).
Consider TAGTCT, for which the binding signal was 1.09 fold enrichment (6-mer frequency, TF over GST control).
In the case of ACCGAA, the binding signal is 1.07 fold enrichment (6-mer frequency, TF over GST control).
On the same count and under the same terms, under GTATGG stands 1.01 fold enrichment (6-mer frequency, TF over GST control); under AGCTGC, 1.17 fold enrichment (6-mer frequency, TF over GST control).
For AGCCTA, the binding signal is 1.04 fold enrichment (6-mer frequency, TF over GST control).
Still for that read-out and setting: under AACCCA stands 1.04 fold enrichment (6-mer frequency, TF over GST control).
Same read-out and setting: under ACTCGC stands 1.14 fold enrichment (6-mer frequency, TF over GST control); under TATCAA, 1.05 fold enrichment (6-mer frequency, TF over GST control); under AAGCAA, 1.11 fold enrichment (6-mer frequency, TF over GST control).
As for GAAAAA, the binding signal is 1.2 fold enrichment (6-mer frequency, TF over GST control).
Still for that read-out and setting: as for CGATCA, the figure is 1.19 fold enrichment (6-mer frequency, TF over GST control).
Regarding GCGCCT, the binding signal was 1.02 fold enrichment (6-mer frequency, TF over GST control).
The same measure, in the same setting: as for ATCATT, the figure is 1.01 fold enrichment (6-mer frequency, TF over GST control); as for AGATAA, 1.04 fold enrichment (6-mer frequency, TF over GST control).
Same read-out and setting: under AACGCC stands 1.06 fold enrichment (6-mer frequency, TF over GST control).
Same read-out and setting: as for ATCGTT, the figure is 1.06 fold enrichment (6-mer frequency, TF over GST control); as for AGCCCC, 1.09 fold enrichment (6-mer frequency, TF over GST control); as for GTCCAC, 1.05 fold enrichment (6-mer frequency, TF over GST control).
Regarding GCACTG, the binding signal is 1.07 fold enrichment (6-mer frequency, TF over GST control).
On the same count and under the same terms, under CTGGCC stands 1.17 fold enrichment (6-mer frequency, TF over GST control); under ATCGCA, 1.02 fold enrichment (6-mer frequency, TF over GST control); under CTATAG, 1 fold enrichment (6-mer frequency, TF over GST control).
Still for that read-out and setting: as for GAATCT, the figure is 1.08 fold enrichment (6-mer frequency, TF over GST control); as for CCGAAG, 1.08 fold enrichment (6-mer frequency, TF over GST control).
Same read-out and setting: under TCTAGG stands 1.02 fold enrichment (6-mer frequency, TF over GST control).
